The text below walks through data of PubChem BioAssay (NCI).

About 79,000 compounds went through this panel and 15% of them were active in at least one assay; those are over-represented in the sample as a whole. Activity calls are given as the source filed them. Cut-off read from the data, not from the text of the source: active = growth inhibition above about 70%; inactive = the rest.

A short description of the assay: NCI Yeast Anticancer Drug Screen. Data for the mec2-1 strain (AID 157). The following applies: S. cerevisiae mec2-1 strain, at 50.0 µM, stronger effect = higher value. In outline:
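Strain: mec2-1 (DNA repair/cell cycle alteration). Compound exposure, then growth measured; inhibition expressed relative to vehicle.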
Regarding `COC(=O)/C=C\CC(=O)OC`, the growth inhibition was -5% (inactive).

For the compound `C/C(=N\NC(=S)N1CCC(C2CCN(C(=S)N/N=C(\C)c3ccccn3)CC2)CC1)c1ccccn1`, the growth inhibition is 15.5% (inactive).

As for `CC1CCCN2C(=O)CN(Cc3ccccc3)CC(=O)N12` (stereo not given), the growth inhibition was -3.3% (inactive).

Turning to `CC1CC(O)CC(C)(C)C1.CC1CC(O)CC(C)(C)C1.CC1CC(O)CC(C)(C)C1.CC1CC(O)CC(C)(C)C1.[Ti]` (stereo not given), the growth inhibition is -4.65% (inactive).

Turning to `NNC(=Nc1ccccc1)SCc1ccccc1`, the growth inhibition is 0.5% (inactive).

For the compound `O=C(OC(=O)c1ccc(Cl)cc1)c1ccc(Cl)cc1`, the growth inhibition was 25.9% (inactive).

Take `Clc1ccccc1C(Nc1nc2ccccc2s1)Nc1nc2ccccc2s1`: the growth inhibition is 0.8% (inactive).

Regarding `CCCCCCCCCCN(CCCCCCCCCC)C(C)C(O)c1ccc2cc(Br)c3ccccc3c2c1` (stereo not given), the growth inhibition was -13.2% (inactive).

Take `O=CC(O)C(O)C(O)C(O)COC(=S)OCC(O)C(O)C(O)C(O)C=O` (stereo not given) (tested in a mixture with another compound): the growth inhibition is -10.1% (inactive).

For the compound `COc1ccc(/C=N/Nc2nc3ccccc3s2)cc1`, the growth inhibition is -3.15% (inactive).

For `CCCCOC1NC(=O)NC(=O)C1(F)C(=O)OCC` (stereo not given), the growth inhibition is -9.75% (inactive).

On to `CCOC(=O)CC(=O)C(=O)NNC1=NCCN1`, for which the growth inhibition is 11.6% (inactive).

On to `Nc1ccccc1N/N=C/c1ccccc1`, for which the growth inhibition was 15.3% (inactive).

Take `CC12CCC(=O)C=C1CCC1C2CCC2(C)C1CCC2(O)C(=O)Cn1c(=O)cc[nH]c1=O` (stereo not given): the growth inhibition was 4.65% (inactive).

As to `C/C(CC(=O)NC1=CC=C(NC(=O)C/C(C)=N\Nc2ccccc2)CC1)=N/Nc1ccccc1`, the growth inhibition was 12% (inactive).

Consider `CCCCCC(C)(O)CCC` (stereo not given), for which the growth inhibition is -6.65% (inactive).

In the case of `CCOC(=O)CN1C(=O)CSC1=S`, the growth inhibition is -3.85% (inactive).

Consider `CC1(C)CC2(C)Sc3ccccc3N2C(=S)N1` (stereo not given), for which the growth inhibition is -2.15% (inactive).

Take `O=[N+]([O-])c1cccc2c1ccc1nonc12`: the growth inhibition is -5.15% (inactive).

Take `CC1=NOC(C)(O)/C1=N/O` (stereo not given): the growth inhibition was 1.05% (inactive).

For `Cc1cc(Br)ccc1NC1=CC(=O)C(=O)c2ccccc21`, the growth inhibition is 19.6% (inactive).

Consider `NC(=O)C(Cc1ccccc1)NC(=O)C1CCCN1` (stereo not given), for which the growth inhibition is 1.35% (inactive).

As for `OCC(O)Cn1cnc2c(NO)ncnc21` (stereo not given), the growth inhibition is -20.8% (inactive).

Regarding `O=C(O)COc1ccc(I)cc1I`, the growth inhibition was -8.05% (inactive).

As to `CCCCNCCS`, the growth inhibition is -14.6% (inactive).

For `COC1(c2ccc(C)cc2)c2cccc3cccc(c23)C1(O)c1ccc(C)cc1` (stereo not given), the growth inhibition was 15.6% (inactive).

With `C[N+]([O-])(C/C=C/c1ccccc1)c1ccccc1` (stereo not given), the growth inhibition was -2.3% (inactive).

With `NNC(=O)Nc1ccccc1`, the growth inhibition is 5.55% (inactive).

For `OCC[N+]1(CCO)CCOCC1`, the growth inhibition was -2.9% (inactive).

`CCO/C=C1/C(=O)N(C)c2c1c(=O)n(C)c(=O)n2C`: the growth inhibition is -0.25% (inactive).

Consider `Cc1nc2ccccc2[nH]1`, for which the growth inhibition is -31.1% (inactive).

Regarding `Cc1cccc(NC(=O)CSc2nnc(Cc3ccccc3)o2)c1`, the growth inhibition was -16.3% (inactive).

With `Cc1ccc(S(=O)(=O)n2ccnc2)cc1`, the growth inhibition was -21.9% (inactive).

Regarding `CCCCCCCCCCCC1=C(O)C(=O)C(I)=C(O)C1=O`, the growth inhibition was 58.5% (inactive).

On to `C[C@@]12CCC[C@H]1[C@@H]1CC=C3C[C@@H](S)CC[C@]3(C)[C@H]1CC2`, for which the growth inhibition is 4.5% (inactive).

As for `C[Si](Cn1ccc(=O)n(C[Si](C)(c2ccccc2)c2ccccc2)c1=O)(c1ccccc1)c1ccccc1`, the growth inhibition is -7.65% (inactive).

As for `COc1ccc(C2CC(=O)NC2=O)cc1OC` (stereo not given), the growth inhibition is 17.4% (inactive).

Turning to `O=C(O)/C=N\Nc1nc2ccccc2[nH]1`, the growth inhibition is -5.95% (inactive).

In the case of `CCC(=O)OCCSCCOC(=O)CC`, the growth inhibition is 5.65% (inactive).

On to `CC(C)[Si](C#CC[Si](C(C)C)(C(C)C)C(C)C)(C(C)C)C(C)C`, for which the growth inhibition is -6% (inactive).
